Data on twelve molecules can be found in PubChem BioAssay (NCATS).

Where “and” joins values, the source holds several entries; their conditions need not be identical. Equal entries are not always repeated. Results filed as inconclusive are left out. Calls of active or inactive are those of the source. Unless noted, calls follow the shape of the dose curve; as a rule, active = well fitted curve in the direction sought with a large enough effect; inconclusive = small, poorly fitted or top-dose-only effect, or another doubt; inactive = no such curve, though single readings can be large; an effect the other way counts as inactive or inconclusive.

A short description of experiment [1]: Cellular Toxicity (caspase-3) NIH 3T3 (AID 666).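 Also: caspase signal read after 16 h compound exposure.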 The method, boiled down:
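Caspase-Glo 3/7 luminescence reported caspase activation in 1000 NIH 3T3 cells/well after 16 h compound exposure at 37 C. DMSO set basal and 100 uM tamoxifen set 100% stimulation; concentration-response modeled with the Hill equation for AC50.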

Experiment [2] can be described thus: Cellular Toxicity (caspase-3) Renal Proximal Tubule (AID 667).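 Also: cells exposed to compound for 16 hours at 37 °C before detection.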 An outline of the steps:
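Freshly isolated primary rat kidney proximal tubule cells, 1000/well, treated 16 hr at 37 °C, then Caspase-Glo 3/7 luminescence after 1 hr. Normalized to DMSO and 10 uM staurosporine; AC50 from Hill fit.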

Experiment [3] deals with Guanine nucleotide-binding protein G(i) subunit alpha-1 (Homo sapiens) (UniProt P63096). Description: qHTS Assay for Inhibitors of RGS12 GoLoco Motif Activity (Green Fluorophore) (AID 879).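 Also: negative values mean loss of peptide binding seen as reduced polarization.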 An outline of the steps:
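A drop in FITC polarization marked displacement of the FITC-tagged RGS12 GoLoco peptide (10 nM) from Gαi1 (50 nM). Compounds were incubated 10 min at room temperature in Tris pH 7.5 buffer containing 150 mM NaCl, 0.1 mM GDP and 0.05% NP40; unlabeled peptide titration served as control.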

Experiment [4] in a line: Confirmation and Secondary Assay for Modulators of Hemoglobin Beta Chain Splicing at IVS2 654 locus (AID 910).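 Also: HeLa cells stably carrying EGFP split by mutant beta-globin IVS2-654 intron.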 The method, boiled down: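 HeLa cells stably expressing EGFP interrupted by β-globin IVS2-654 intron, seeded overnight in Opti-MEM/2% FCS, then treated 2 days at 37 °C. Restored splicing read as total peak GFP intensity per well by laser scanning cytometry (488 nm excitation, 500–520 nm emission); 500 nM antisense PNA as control.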

For experiment [5], the target named is Cytochrome P450 3A4 (Homo sapiens) (UniProt P08684). Kind of experiment: qHTS Assay for Activators of Cytochrome P450 3A4 (AID 885). Also: nearly all actives have a fitted effect of over 65% in size. The method, boiled down: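 CYP3A4 activity: Luciferin-PPXE O-dealkylation, 25uM substrate, 200mM KPO4, RT throughout. Read-out is luciferase luminescence; higher values reflect activation.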
Chain of Cytochrome P450 3A4 (Homo sapiens) (P08684 whole entry, looked up): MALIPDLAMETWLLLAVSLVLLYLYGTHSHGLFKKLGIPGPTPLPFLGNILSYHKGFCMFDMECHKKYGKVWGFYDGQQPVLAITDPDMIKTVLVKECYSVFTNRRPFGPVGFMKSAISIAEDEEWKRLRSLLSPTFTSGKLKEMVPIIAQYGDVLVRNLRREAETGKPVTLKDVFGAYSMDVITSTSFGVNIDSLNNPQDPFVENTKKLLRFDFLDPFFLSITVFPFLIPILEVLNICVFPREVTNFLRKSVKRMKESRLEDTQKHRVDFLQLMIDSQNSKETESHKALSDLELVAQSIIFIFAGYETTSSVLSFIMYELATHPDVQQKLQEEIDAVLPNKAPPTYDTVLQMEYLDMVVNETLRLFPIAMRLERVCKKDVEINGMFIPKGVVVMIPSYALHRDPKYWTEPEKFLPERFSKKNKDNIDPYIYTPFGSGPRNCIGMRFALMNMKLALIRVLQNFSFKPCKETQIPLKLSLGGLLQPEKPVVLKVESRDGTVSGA
The target of experiment [6] is Cytochrome P450 2D6 (Homo sapiens) (UniProt P10635). Kind of experiment: qHTS Assay for Inhibitors and Substrates of Cytochrome P450 2D6 (AID 891). Also: nearly all actives have a fitted effect of over 60% in size. Also: potency is read from the fitted curve at half-maximal effect. An outline of the steps:
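Luminescent read-out of luciferin formed by 5 nM human CYP2D6 demethylating 30 uM Luciferin-ME EGE (Km level) over 60 min at room temperature after NADPH regeneration addition. Data normalized to full inhibition by 1.43 uM quinidine.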

For experiment [7], the target named is Cytochrome P450 2C9 (Homo sapiens) (UniProt P11712). Description: qHTS Assay for Inhibitors and Substrates of Cytochrome P450 2C9 (AID 883). Also: nearly all actives have a fitted effect of over 60% in size. Also: potency is read from the fitted curve at half-maximal effect. An outline of the steps: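 10nM CYP2C9 + 100uM Luciferin-H (=KM), 25mM KPO4; cpd 10 min 37C; NADPH regen, 60 min 37C; stop/detect with P450 Glo-Buffer 20 min; luminescence. Norm. to 57uM sulphaphenazole as full inhibition.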
Chain of Cytochrome P450 2C9 (Homo sapiens) (P11712 whole entry, looked up): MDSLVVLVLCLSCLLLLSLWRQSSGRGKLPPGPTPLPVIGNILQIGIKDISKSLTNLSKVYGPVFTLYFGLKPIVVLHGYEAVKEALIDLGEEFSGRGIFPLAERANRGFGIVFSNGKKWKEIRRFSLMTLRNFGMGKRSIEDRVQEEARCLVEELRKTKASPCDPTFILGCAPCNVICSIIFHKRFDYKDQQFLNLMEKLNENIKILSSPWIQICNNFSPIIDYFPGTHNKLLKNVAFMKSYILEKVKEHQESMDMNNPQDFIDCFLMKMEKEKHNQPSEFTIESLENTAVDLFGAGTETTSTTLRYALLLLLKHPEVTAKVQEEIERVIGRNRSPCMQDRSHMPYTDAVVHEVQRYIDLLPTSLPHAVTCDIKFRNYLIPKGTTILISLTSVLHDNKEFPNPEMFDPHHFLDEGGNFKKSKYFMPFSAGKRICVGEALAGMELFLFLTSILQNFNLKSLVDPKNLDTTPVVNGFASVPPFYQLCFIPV

Experiment [8] addresses Cytochrome P450 2C19 (Homo sapiens) (UniProt P33261). Description: qHTS Assay for Inhibitors and Substrates of Cytochrome P450 2C19 (AID 899). Also: nearly all actives have a fitted effect of over 60% in size. Also: potency is read from the fitted curve at half-maximal effect. An outline of the steps:
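Luminescent read-out of luciferin formed from Luciferin-H EGE (10uM, equal to KM). Enzyme 5nM in 50mM KPO4; compound added, 10 min at 37C, then NADPH regenerating system for 60 min at 37C. Full inhibition defined by 57uM ketoconazole.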

In experiment [9] the target is Cytochrome P450 3A4 (Homo sapiens) (UniProt P08684). Kind of experiment: qHTS Assay for Inhibitors and Substrates of Cytochrome P450 3A4 (AID 884). Also: series mostly up to about 57 µM; nearly all actives have a fitted effect of over 50% in size. The method, boiled down: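 Luminescent readout of luciferin produced by CYP3A4 (20 nM) dealkylation of Luciferin-PPXE, 25 uM (its KM). NADPH-driven reaction ran 60 min at RT after 10 min compound preincubation; data scaled to 57 uM ketoconazole as 100% inhibition.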

Experiment [10] can be described thus: qHTS Assay for Identification of Small Molecule Antagonists for NFkB Signaling Pathway (AID 895; active = well fitted inhibition curve with a large enough effect in the signal ratio, with a control signal flat, not every such curve was filed as active; the % refers to the signal ratio). An outline of the steps:
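ME-180 NFkB-bla cells (beta-lactamase under NFkB response element), plated overnight, treated with compound then 10 pM TNF alpha (about EC50) for 5 hrs at 37 C. LiveBLAzer FRET read at 460/530 nm emission, 405 nm excitation.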

Chain of Cytochrome P450 2D6 (Homo sapiens) (P10635 whole entry, looked up): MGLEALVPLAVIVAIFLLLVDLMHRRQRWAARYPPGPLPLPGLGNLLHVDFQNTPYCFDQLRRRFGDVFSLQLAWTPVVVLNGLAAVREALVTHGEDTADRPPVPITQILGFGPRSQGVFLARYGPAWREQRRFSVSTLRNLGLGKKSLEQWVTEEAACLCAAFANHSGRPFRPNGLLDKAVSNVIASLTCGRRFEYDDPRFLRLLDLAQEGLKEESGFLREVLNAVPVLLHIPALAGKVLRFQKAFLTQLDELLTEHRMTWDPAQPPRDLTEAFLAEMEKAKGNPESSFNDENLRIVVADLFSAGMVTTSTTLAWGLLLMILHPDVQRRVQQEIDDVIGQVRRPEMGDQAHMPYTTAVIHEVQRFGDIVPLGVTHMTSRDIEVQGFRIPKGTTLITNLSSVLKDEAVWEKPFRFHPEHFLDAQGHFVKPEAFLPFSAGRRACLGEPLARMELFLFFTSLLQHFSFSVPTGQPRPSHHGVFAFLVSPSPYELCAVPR
Chain of Cytochrome P450 2C19 (Homo sapiens) (P33261 whole entry, looked up): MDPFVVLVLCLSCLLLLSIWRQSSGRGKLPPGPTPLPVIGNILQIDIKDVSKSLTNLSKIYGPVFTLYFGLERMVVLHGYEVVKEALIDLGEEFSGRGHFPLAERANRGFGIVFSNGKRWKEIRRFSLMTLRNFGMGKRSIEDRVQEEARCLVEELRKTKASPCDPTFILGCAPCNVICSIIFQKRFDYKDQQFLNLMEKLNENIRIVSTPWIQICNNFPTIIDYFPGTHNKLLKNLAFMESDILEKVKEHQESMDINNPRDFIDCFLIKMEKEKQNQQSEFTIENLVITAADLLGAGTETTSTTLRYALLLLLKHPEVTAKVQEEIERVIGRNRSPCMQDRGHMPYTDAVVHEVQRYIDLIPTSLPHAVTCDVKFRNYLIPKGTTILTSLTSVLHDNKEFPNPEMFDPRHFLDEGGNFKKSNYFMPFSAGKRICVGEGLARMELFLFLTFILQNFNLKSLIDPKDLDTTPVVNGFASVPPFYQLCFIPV
Chain of Guanine nucleotide-binding protein G(i) subunit alpha-1 (Homo sapiens) (P63096 whole entry, looked up): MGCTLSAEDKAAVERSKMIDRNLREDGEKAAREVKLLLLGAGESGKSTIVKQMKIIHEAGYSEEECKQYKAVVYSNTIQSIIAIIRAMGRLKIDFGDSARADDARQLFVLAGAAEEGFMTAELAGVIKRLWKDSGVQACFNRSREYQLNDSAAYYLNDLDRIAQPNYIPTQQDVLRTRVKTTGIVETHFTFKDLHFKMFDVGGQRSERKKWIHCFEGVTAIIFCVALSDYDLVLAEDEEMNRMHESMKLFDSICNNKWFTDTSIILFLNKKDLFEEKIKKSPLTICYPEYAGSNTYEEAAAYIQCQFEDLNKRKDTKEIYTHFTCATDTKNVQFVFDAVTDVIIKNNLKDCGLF

Consider `Clc1ccc(C(c2ccccc2Cl)C(Cl)Cl)cc1` (configuration not stated), for which the molecule was classed as inactive in experiment [1] and in experiment [2]. For the same molecule, the Potency entry in experiment [3] and in experiment [4] was “inactive” in each case.
On to `Cc1ccc(-c2cc(C(F)(F)F)nn2-c2ccc(S(N)(=O)=O)cc2)cc1`, for which the call in experiment [1] and in [2] was inactive. Moreover, in experiment [4], the Potency result is “inactive”.
In the case of `CC(C)NCC(O)c1ccc(O)c(O)c1` (configuration not stated), the molecule was classed as inactive in experiment [1] and in experiment [2]. The Potency entry in experiment [4] is “inactive”.
Turning to `Cc1cn([C@H]2C[C@H](N=[N+]=[N-])[C@@H](CO)O2)c(=O)[nH]c1=O`, the molecule was classed as inactive in experiment [1] and in [2].
Consider `CC(C)C(=O)Nc1ccc([N+](=O)[O-])c(C(F)(F)F)c1`, for which the outcome in [1] and in experiment [2] was inactive. For the same molecule, the Potency entry in experiment [3], in experiment [5], in experiment [6] and in experiment [4] was “inactive” in each case.
Consider `Clc1ccccc1C(c1ccccc1)(c1ccccc1)n1ccnc1`, for which the Potency entry in [3], in [5] and in experiment [4] was “inactive” each time. Moreover, the Potency was 1 µM (active) and 316 nM (active) in [7]; 10 µM (active) in experiment [6]; 10 µM (active) in [8].
`Cn1c(=O)c2c(ncn2C)n(C)c1=O`: the molecule was called inactive in [1], in experiment [2] and in experiment [9]. The Potency entry in experiment [3], in experiment [7], in experiment [6], in experiment [8] and in experiment [4] was “inactive” each time.
Regarding `COc1ccc(CCN(C)CCCC(C#N)(c2ccc(OC)c(OC)c2)C(C)C)cc1OC` (configuration not stated), the result in [1] and in experiment [2] was inactive.
For `Cn1c(=O)c2[nH]cnc2n(C)c1=O`, the call in experiment [1], in experiment [2] and in experiment [9] was inactive. Further, the Potency entry in experiment [3], in [10] and in experiment [4] was “inactive” throughout.
Regarding `NS(=O)(=O)c1cc2c(cc1Cl)NCNS2(=O)=O`, the call in experiment [1] and in [2] was inactive. The Potency result in [3] and in [4] was “inactive” throughout.
As to `Cc1cn([C@H]2C=C[C@@H](CO)O2)c(=O)[nH]c1=O`, the molecule was called inactive in experiment [1], in experiment [2] and in [9]. Also, the Potency result in experiment [3] is “inactive”.
`COc1cc2c(c(OC)c1OC)-c1ccc(OC)c(=O)cc1[C@@H](NC(C)=O)CC2`: the outcome in experiment [1] and in experiment [2] was inactive. In addition, the Potency entry in experiment [3] and in [10] was “inactive” in each case.
